This is an account of results in PubChem BioAssay (EPA / NIEHS).

In assay [1] the target is Transcription factor E2F1 (Homo sapiens) (UniProt Q01094). The experiment in a line: ATG_E2F_CIS: Attagene CIS-FACTORIAL HepG2 Assay for human E2F Transcription Factor 1 (AID 2282935). The settings on record: HepG2 Attagene cis-reporter, E2F reporter RNA transcripts; actives raise or lower the signal. In short, it runs like this:
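Transient MRTU transfection of HepG2; 24 h compound exposure; RNA → oligo(dT) RT → PCR → FAM label → HpaI cut → CE fluorescence. Gain/loss of signal fit against DMSO.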

The nature of assay [2]: ATG_E_Box_CIS: Attagene CIS-FACTORIAL HepG2 Assay for human Enhancer Box (E-box) (AID 2282936). Particulars: HepG2 E-box cis-reporter transcription, actives raise or lower the signal. In short, it runs like this:
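Transiently transfected HepG2, endogenous TF-driven reporters, 24 h dosing. Readout: RT-PCR plus capillary electrophoresis of fluorescent reporter fragments. Gain or loss of signal fitted bidirectionally against DMSO baseline.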

Assay [3] can be described thus: ATG_M_19_CIS: Attagene CIS-FACTORIAL HepG2 Assay for M19 Transcription Factor (Internal Marker) (AID 2282939). Particulars: HepG2 Attagene CIS-FACTORIAL M19 internal marker reporter; actives raise or lower the signal. In short, it runs like this:
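Readout: fluorescent reporter-transcript fragments by capillary electrophoresis after RT-PCR. Human HepG2 liver cells carried transfected MRTU constructs reporting endogenous transcription-factor activity; exposure 24 h. Gain or loss of signal fitted relative to DMSO.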

Assay [4] in a line: ATG_ERE_CIS: Attagene CIS-FACTORIAL HepG2 Assay for Estrogen Response Element (ERE) (AID 2282940). The settings on record: HepG2 ERE cis-reporter, Attagene RNA transcript; actives raise or lower the signal. In short, it runs like this: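 Readout: reporter mRNA induction by RT-PCR, FAM-labelled primer extension, HpaI digestion and capillary electrophoresis, 24 h after dosing transfected HepG2 cells. Endogenous transcription factors act on cis-element-regulated reporters. Gain or loss fitted against DMSO.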

Assay [5] concerns the target Hepatocyte nuclear factor 3-beta (Homo sapiens) (UniProt Q9Y261). Briefly: ATG_FoxA2_CIS: Attagene CIS-FACTORIAL HepG2 Assay for human Forkhead box A2 (FOXA2) (AID 2282942). Particulars: HepG2 cis-reporter transcription factor activity, 24 h; actives raise or lower the signal. The essentials:
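Measured: reporter mRNA induction or loss in HepG2 transiently carrying multiple cis-regulated reporter units, 24 h after dosing. Quantified by RT-PCR plus capillary electrophoresis, normalised to DMSO.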

Assay [6] in a line: ATG_FoxO_CIS: Attagene CIS-FACTORIAL HepG2 Assay for human Forkhead box O (FoxO) (AID 2282943). The settings on record: HepG2 Attagene cis-reporter, FoxO element, mRNA; actives raise or lower the signal. In short, it runs like this: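 Transfected HepG2 reporter cells exposed to test chemical for 24 h; reporter RNA measured by reverse transcription, PCR and fluorescent capillary electrophoresis; curves fitted for increases and decreases against DMSO.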

A short description of assay [7]: ATG_GATA_CIS: Attagene CIS-FACTORIAL HepG2 Assay for human GATA Binding Protein (AID 2282944). Particulars: HepG2 GATA cis-element reporter, Attagene multiplex mRNA; actives raise or lower the signal. In short, it runs like this: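 Read-out: fluorescent reporter mRNA fragments resolved by capillary electrophoresis after RT-PCR. Human liver HepG2 cells carried transiently transfected cis-regulated reporter constructs; chemicals incubated 24 h; gain or loss of signal fitted relative to DMSO.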

Assay [8] is described as follows: ATG_EGR_CIS: Attagene CIS-FACTORIAL HepG2 Assay for human Early Growth Response 1 (EGR1) (AID 2282938). Particulars: HepG2 Attagene CIS-FACTORIAL EGR reporter mRNA; actives raise or lower the signal. In short, it runs like this: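 Endpoint derived by bidirectional fitting versus DMSO vehicle. Method: cis-promoter reporter units transfected into HepG2, 24 h dosing, RNA isolation, RT-PCR with 6-FAM primer extension and HpaI digestion, then capillary electrophoresis fluorescence detection.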

Assay [9] is described as follows: ATG_Ets_CIS: Attagene CIS-FACTORIAL HepG2 Assay for human Erythroblast Transformation Specific (ETS) (AID 2282941). Particulars: HepG2 ETS cis-reporter transcription, actives raise or lower the signal. In short, it runs like this:
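Multiplexed reporter transcript profiling: HepG2, 24 h treatment, total RNA to cDNA, PCR, 6-FAM labelling, HpaI cut, capillary electrophoresis. Gain- or loss-of-signal fitted against DMSO.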

Calls of active or inactive are those of the source. Rule for the calls: active = hit-call score of the fitted dose curve at least 0.9, where 1 is the maximum; inactive = score below 0.9.

Chain of Transcription factor E2F1 (Homo sapiens) (Q01094 whole entry, looked up): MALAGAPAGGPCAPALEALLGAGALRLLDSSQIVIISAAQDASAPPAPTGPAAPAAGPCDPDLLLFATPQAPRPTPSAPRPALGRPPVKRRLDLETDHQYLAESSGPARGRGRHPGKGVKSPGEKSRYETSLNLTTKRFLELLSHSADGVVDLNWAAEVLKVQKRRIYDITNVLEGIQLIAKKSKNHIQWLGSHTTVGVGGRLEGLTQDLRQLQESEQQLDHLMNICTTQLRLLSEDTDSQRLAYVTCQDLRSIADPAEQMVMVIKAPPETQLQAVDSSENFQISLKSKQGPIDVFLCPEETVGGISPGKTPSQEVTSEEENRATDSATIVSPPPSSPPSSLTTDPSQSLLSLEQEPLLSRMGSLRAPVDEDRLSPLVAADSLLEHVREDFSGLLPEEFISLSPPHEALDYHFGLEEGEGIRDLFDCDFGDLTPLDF
Chain of Hepatocyte nuclear factor 3-beta (Homo sapiens) (Q9Y261 whole entry, looked up): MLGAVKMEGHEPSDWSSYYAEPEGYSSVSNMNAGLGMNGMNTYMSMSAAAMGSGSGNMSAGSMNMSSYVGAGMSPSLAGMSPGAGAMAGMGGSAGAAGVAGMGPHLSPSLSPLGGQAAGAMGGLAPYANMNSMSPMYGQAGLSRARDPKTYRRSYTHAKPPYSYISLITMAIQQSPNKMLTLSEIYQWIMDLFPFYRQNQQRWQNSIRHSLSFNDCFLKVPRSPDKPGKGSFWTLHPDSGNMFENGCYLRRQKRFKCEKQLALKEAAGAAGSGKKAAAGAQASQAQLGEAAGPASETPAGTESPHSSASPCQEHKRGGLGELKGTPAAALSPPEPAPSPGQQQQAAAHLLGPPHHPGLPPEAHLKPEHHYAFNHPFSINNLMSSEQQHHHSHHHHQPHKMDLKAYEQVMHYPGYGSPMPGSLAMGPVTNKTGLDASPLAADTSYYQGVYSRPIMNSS

For the compound `Cc1ccc2c(c1)CCCN2`, the result in assay [1], in assay [2], in assay [3], in assay [4], in [5] and in assay [6] was inactive. In addition, the call in [7] was inactive.

In the case of `COc1ccc(C(=O)/C(Br)=C\C(=O)O)cc1`, the compound was called inactive in assay [1], in assay [2], in [3], in [4], in [9] and in assay [5]. For the same compound, the call in [6] and in assay [7] was inactive. Besides, the AC50 in assay [8] was 68 µM (active).

With `Nc1ccnc(=O)[nH]1`, the compound was called inactive in [1], in assay [2], in assay [3], in [9], in assay [5] and in assay [6]. Besides, the compound was called inactive in assay [7].

As for `Cc1c[nH]c(=O)[nH]c1=O`, the result in [1], in assay [2], in [8], in assay [3], in assay [4] and in [9] was inactive. Further, the compound was classed as inactive in [5], in assay [6] and in assay [7].

Regarding `C1CCSC1`, the compound was classed as inactive in assay [1], in [2], in [8], in assay [3], in assay [4] and in assay [9]. Moreover, the compound was classed as inactive in assay [5], in assay [6] and in [7].

As to `CCc1cccc(CC)c1`, the compound was called inactive in assay [1], in [2], in [8], in assay [3], in [9] and in assay [5]. Moreover, the compound was classed as inactive in assay [6] and in [7].

Regarding `CC(C)(CO)COC(=O)C(C)(C)CO`, the compound was classed as inactive in [1], in assay [2], in assay [8], in [3], in [4] and in assay [9]. For the same compound, the compound was classed as inactive in assay [5], in assay [6] and in [7].

Take `COc1ccc(C(=O)c2ccccc2)c(O)c1`: the outcome in assay [1], in assay [2], in assay [3], in assay [5], in [6] and in assay [7] was inactive. In addition, the AC50 in assay [8] was 85.1 µM (active); in [4] it was 5.69 µM (active).

Regarding `COC(Cc1ccccc1)OC`, the call in assay [1], in assay [2], in assay [8], in [3], in [4] and in [9] was inactive. Also, the result in [5], in assay [6] and in assay [7] was inactive.

As to `Cc1cc(C)n(CO)n1`, the compound was called inactive in [1], in [2], in assay [8], in assay [3], in assay [4] and in assay [9]. The compound was called inactive in [5], in assay [6] and in assay [7].

For the compound `CCCCCC(=O)OCC`, the call in assay [1], in assay [2], in [8], in assay [3], in assay [4] and in assay [9] was inactive. Further, the call in assay [5], in assay [6] and in [7] was inactive.

Take `CCCCNC(=S)NCCCC`: the compound was classed as inactive in assay [1], in [2], in assay [8], in assay [3], in assay [4] and in assay [9]. Moreover, the result in assay [5], in assay [6] and in assay [7] was inactive.

As for `CCCCCCCCC(CO)CCCCCC` (stereo not drawn), the AC50 in [1] was 189 µM (active); in assay [2], 34.3 µM (active); in assay [9] it was 173 µM (active); in assay [7] it was 65.5 µM (active). Also, the compound was called inactive in assay [8], in assay [3], in assay [4], in assay [5] and in assay [6].

For the compound `C=C(C)C1CC=C(C)CC1` (stereo not drawn), the outcome in assay [1], in assay [2], in [8], in assay [3], in assay [4] and in assay [9] was inactive. The outcome in [5], in assay [6] and in assay [7] was inactive.

`CCCC(C)C(=O)OCC` (stereo not drawn): the call in assay [1], in [2], in [8], in assay [3], in assay [4] and in assay [9] was inactive. Besides, the result in assay [5], in assay [6] and in assay [7] was inactive.

On to `O=C1CCCN1C1CCCCC1`, for which the compound was classed as inactive in assay [1], in assay [2], in assay [8], in assay [3], in assay [9] and in assay [5]. Moreover, the outcome in [6] and in [7] was inactive.

Take `Cn1ccnc1`: the result in assay [1], in assay [2], in assay [8], in assay [3], in assay [4] and in assay [9] was inactive. Moreover, the outcome in [5], in assay [6] and in assay [7] was inactive.

For `CC(=O)c1ccc(S(=O)(=O)NC(=O)NC2CCCCC2)cc1`, the compound was classed as inactive in assay [1], in assay [2], in [8], in [3], in [4] and in assay [9]. Besides, the outcome in [5], in assay [6] and in assay [7] was inactive.

Turning to `CC(=O)OC1CCCCC1C(C)(C)C` (stereo not drawn), the compound was classed as inactive in [1], in assay [2], in assay [8], in assay [3], in [4] and in assay [9]. For the same compound, the result in assay [5], in assay [6] and in [7] was inactive.

Regarding `CC1C(C)(C)C2=C(C(=O)CCC2)C1(C)C` (stereo not drawn), the compound was called inactive in assay [1], in [2], in assay [8], in [3], in assay [9] and in assay [5]. The compound was called inactive in assay [6] and in assay [7]. Moreover, in assay [4], the AC50 was 26.6 µM (active).

One may read the AC50 as the concentration at which the activity in the assay is half-maximal.
